Bioassay records (PubChem)
This is one part of a sample in which hits are shown more often than they occur.
aSyn tox rescue – inhibitors of alpha-synuclein toxicity in yeast | actives 0.02% (n = 94,000) | Potency, µM (top dose mostly 46.1 µM), usual class: activators | S. cerevisiae alpha-synuclein toxicity rescue, BacTiter-Glo growth, 24 h | AID 1347070; active = well fitted activation curve with a large enough effect; note: 0% is about no effect
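Growth restoration measured by BacTiter-Glo luminescence after 24 hr at 30 deg C; alpha-synuclein yeast, raffinose-pregrown to mid-log, were added at OD600=0.02 in galactose medium onto pinned compounds.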
* marks the source's active call; other numbers are inactive results; i = inactive. Potency is the fitted concentration of half-maximal effect.

SMILES | aSyn tox rescue
COc1ccc(-c2[nH]c3ccccc3c2SCCNC(=O)c2ccc(S(=O)(=O)N(C)C)cc2)cc1 | i
Cc1ccc(-c2nnc3c4ccccc4c(C)nn23)cc1NC(=O)c1ccccc1 | i
CCC(=O)N1CCc2cc(CNC(=O)C(CC)c3ccccc3)ccc21 (stereo not given) | i
CCOc1ccc(NC(=O)CC2C(=O)N(c3ccccc3)C(=O)N2CCc2sccc2C)cc1 (stereo not given) | i
CCN(CC)CCOC(=O)c1ccc(NC(=O)c2nn(-c3ccc(C)cc3)c(=O)c3c2c2ccccc2n3C)cc1 | i
COCCNC(=O)c1c(NC(=O)c2cc(=O)c3cc(C)cc(C)c3o2)sc2c1CCCC2 | i
CCCSc1nc(-c2ccccc2)[nH]c1S(=O)(=O)c1ccc(C)cc1 | i
COc1ccc(NC(=O)c2c(NCc3ccc(C)o3)sc3c2CCC(C)C3)cc1 (stereo not given) | 14µM*
O=c1c2cc3c(cc2n(Cc2ccc(Cl)cc2)c(=O)n1Cc1nc(-c2ccccc2)no1)OCO3 | i
COC(=O)c1c(-c2cccs2)csc1NC(=O)c1cc(OC)c(OC)c(OC)c1 | i
CCOc1ccc(C2c3[nH]c4ccccc4c3CCN2C(=O)CSc2ccccc2)cc1 (stereo not given) | i
COc1ccc(CCNC(=O)CCn2c(=O)c3ccccc3n(CC(=O)Nc3cccc(C)c3)c2=O)cc1OC | i
Cc1oc(-c2cccc(Cl)c2)nc1CSCC(=O)NCc1ccccc1Cl | 20µM*
Cc1ccc(OCCCSc2nc(-c3ccc(C(C)(C)C)cc3)nc3cc(=O)[nH]n23)cc1C | i
Cc1nnc(SCc2ccccc2Cl)c2cc3occc3n12 | i
COc1ccc(N2CCN(c3csc4ccccc4c3=O)CC2)cc1 | i
CCN(CC)CCCNC(=O)C1CCN(S(C)(=O)=O)CC1 | i
COc1ccc(OC(C)c2nc3ccccc3[nH]2)cc1 (stereo not given) | i
Cn1c(/C(C#N)=C/c2ccc(C(F)(F)F)cc2)nc2ccccc21 | 2.5µM*
O=C(CCSCc1cccc(Cl)c1)NCc1ccc(F)cc1Cl | 28µM*
Cc1ccc(C2c3[nH]c4ccccc4c3CCN2C(=O)CSc2ccccc2)cc1 (stereo not given) | 14µM*
Cc1ccccc1CCNC(=O)c1cc2ccccn2n1 | i
O=C(CCSCc1ccc(Cl)cc1)NCc1ccc(F)cc1Cl | i
O=C(NC1CCCC1)c1cc(Nc2cccc(C(F)(F)F)c2)nc2ccccc12 | i
COc1cc(OC)c(N(C)C(=O)c2c(C)oc3ncnc(N4CCCCC4)c23)cc1Cl | i
SMILES | aSyn tox rescue
Cc1ccc2oc(=O)c3cc(C(=O)NCc4ccc(Cl)cc4)sc3c2c1 | i
Cc1ccc(NC(=O)CN2C(=O)CSc3ccc(S(=O)(=O)N(C)C)cc32)cc1C | i
COc1cc(CN2CCN(S(=O)(=O)c3ccc(NC(C)=O)cc3)CC2)cc(OC)c1OC | i
COc1ccc(OC)c(CNC(=O)Cc2ccc(NC(=O)N3CCCCc4ccccc43)cc2)c1 | i
O=C(NCCCN1CCN(c2cccc(Cl)c2)CC1)c1ccc2nc(Cc3ccccc3)oc2c1 | i
CCN1CCC(N(Cc2ccc(F)cc2)C(=O)Nc2cc(Cl)ccc2C(=O)OC)CC1 | i
COc1ccccc1NC(=O)c1c(NCc2ccc(C)o2)sc2c1CCC(C)C2 (stereo not given) | i
CN(C)c1ccc(Nc2nc3ccccc3n3nnnc23)cc1 | i
Cc1ccc(NC(=O)c2sc3ncnc(N(C)C4CCCCC4)c3c2C)cc1 | i
CCOc1ccc(NC(=O)c2c(NCc3ccc(C)o3)sc3c2CCCCC3)cc1 | i
Cc1ccc(/C=C(\C#N)c2nc3ccccc3c(=O)[nH]2)cc1 | i
CCNC(=O)C1CCN(c2nnc(C)c3c(C)n(-c4ccc(OC)cc4)nc23)CC1 | i
Cc1ccc2nc(CN3CCN(C(=O)Nc4ccc(C)c(F)c4)CC3)oc2c1 | i
CCCCOC(=O)/C(C#N)=C/c1ccc(-c2ccc(Br)cc2)o1 | i
CCCCN(C)c1ncnc2c1cnn2-c1cccc(Cl)c1 | i
Cc1ccc(-c2nc(S(=O)(=O)c3ccc(C)cc3)c(SCC(=O)c3ccccc3)o2)cc1 | 18µM*
CC1=C(C(=O)Nc2ccccc2C)C(c2ccccn2)n2nc(SCc3ccccc3F)nc2N1 (stereo not given) | i
CCc1nnc2c(Nc3cc(OC)c(Cl)cc3OC)nc3ccccc3n12 | i
CCOc1ccc(N(C(=O)CC(C)C)S(=O)(=O)c2ccc3c(c2)oc(=O)n3C)cc1 | i
Cc1ccc(CNC(=O)c2cc3c(=O)oc4ccc(C)cc4c3s2)cc1 | i
CCOC(=O)c1c(NC(=O)/C=C/c2ccc(OCC)cc2)sc2c1CCCC2 | i
COc1ccc(-c2ccc(NS(=O)(=O)c3cccc(Cl)c3)cc2)nn1 | i
CCc1ccccc1NC(=O)N1CCc2c([nH]c3ccccc23)C1c1ccc(C)cc1 (stereo not given) | i
Cc1c(CNC(C)CCc2ccccc2)c(C(=O)O)c(C)n1Cc1ccc(F)cc1Cl (stereo not given) | i
